# Publication PMC5700166
# Molecular target: GST-Hu-p50 (Homo sapiens, UniProt P19838 7-356)
# Experiment: protein-binding microarray (PBM); PBM: ~300 nM protein, 6 mM HEPES pH 7.8, 80 mM KCl, 0.5 mM EDTA, 0.5 mM EGTA, 6% glycerol, 35 ng/ul poly-dIdC, 1% milk, 1 h, room temperature; Ap Aiptasia and Nv Nematostella (sea anemones) / Co Capsaspora / Aq Amphimedon (sponge) / Dm Drosophila / Hu human; RHD is the Rel homology domain; high values mean tight binding
# Settings: dsDNA, one strand shown
# Sequence of GST-Hu-p50 (P19838 7-356): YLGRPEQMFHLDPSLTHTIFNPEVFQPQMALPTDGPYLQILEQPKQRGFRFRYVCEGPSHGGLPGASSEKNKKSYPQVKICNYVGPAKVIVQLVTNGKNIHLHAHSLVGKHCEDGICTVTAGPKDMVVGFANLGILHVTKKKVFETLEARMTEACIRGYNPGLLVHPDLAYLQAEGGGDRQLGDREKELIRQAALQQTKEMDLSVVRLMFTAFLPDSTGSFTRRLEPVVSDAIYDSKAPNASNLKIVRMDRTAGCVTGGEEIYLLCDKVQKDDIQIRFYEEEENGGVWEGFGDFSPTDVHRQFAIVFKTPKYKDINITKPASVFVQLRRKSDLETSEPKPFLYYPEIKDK
row,Sequence,binding signal [z-score]
1,CCGATTAACATCAATTTCCCGTATGATGTTAATCGGGTCTTGATTCGCTTGACGCTGCTG,2.68
2,CCGATTAACATCAGGAATCCCACTGATGTTAATCGGGTCTTGATTCGCTTGACGCTGCTG,1.55
3,CCGATTAACATCAGATTATCCCCTGATGTTAATCGGGTCTTGATTCGCTTGACGCTGCTG,4.03
4,CCGATTAACATCAAAAATTTCCGTGATGTTAATCGGGTCTTGATTCGCTTGACGCTGCTG,1.34
5,CCGATTAACATCACACCCCAACATGATGTTAATCGGGTCTTGATTCGCTTGACGCTGCTG,1.05
6,CCGATTAACATCACCGGAATTTCTGATGTTAATCGGGTCTTGATTCGCTTGACGCTGCTG,2.22
7,CCGATTAACATCACGGGGTTGCCTGATGTTAATCGGGTCTTGATTCGCTTGACGCTGCTG,1.21
8,CCGATTAACATCACCTTTAGGAGTGATGTTAATCGGGTCTTGATTCGCTTGACGCTGCTG,1.11
9,CCGATTAACATCAAGGGAAAATATGATGTTAATCGGGTCTTGATTCGCTTGACGCTGCTG,4.8
10,CCGATTAACATCAGGAATCACCCTGATGTTAATCGGGTCTTGATTCGCTTGACGCTGCTG,3.31
11,CCGATTAACATCACGGAAATTTCTGATGTTAATCGGGTCTTGATTCGCTTGACGCTGCTG,1.83
12,CCGATTAACATCAGGCAACCCCATGATGTTAATCGGGTCTTGATTCGCTTGACGCTGCTG,1.09
13,CCGATTAACATCAAATATTTCCCTGATGTTAATCGGGTCTTGATTCGCTTGACGCTGCTG,4.62
14,CCGATTAACATCAGGCATGCCCCTGATGTTAATCGGGTCTTGATTCGCTTGACGCTGCTG,1.89
15,CCGATTAACATCAGGTAACCCCATGATGTTAATCGGGTCTTGATTCGCTTGACGCTGCTG,1.35
16,CCGATTAACATCACCCTTGGGAATGATGTTAATCGGGTCTTGATTCGCTTGACGCTGCTG,1.55
17,CCGATTAACATCAATGGAATTCCTGATGTTAATCGGGTCTTGATTCGCTTGACGCTGCTG,1.48
18,CCGATTAACATCACGGGATTTTCTGATGTTAATCGGGTCTTGATTCGCTTGACGCTGCTG,4
19,CCGATTAACATCAACATTTTCCCTGATGTTAATCGGGTCTTGATTCGCTTGACGCTGCTG,4.21
20,CCGATTAACATCAATCAGCGGGGTGATGTTAATCGGGTCTTGATTCGCTTGACGCTGCTG,1.52

row,Sequence,binding signal [z-score]
1,CCGATTAACATCAGTAGTGGGGCTGATGTTAATCGGGTCTTGATTCGCTTGACGCTGCTG,1.09
2,CCGATTAACATCAGGGGATACCCTGATGTTAATCGGGTCTTGATTCGCTTGACGCTGCTG,5.1
3,CCGATTAACATCAAACTTTTCCCTGATGTTAATCGGGTCTTGATTCGCTTGACGCTGCTG,3.53
4,CCGATTAACATCAACGTTTCCCCTGATGTTAATCGGGTCTTGATTCGCTTGACGCTGCTG,5.04
5,CCGATTAACATCATGGGGTGTGCTGATGTTAATCGGGTCTTGATTCGCTTGACGCTGCTG,1.49
6,CCGATTAACATCACGTATTCCCCTGATGTTAATCGGGTCTTGATTCGCTTGACGCTGCTG,5.15
7,CCGATTAACATCATACAAGGGAGTGATGTTAATCGGGTCTTGATTCGCTTGACGCTGCTG,1.09
8,CCGATTAACATCAAGGGCTTCCCTGATGTTAATCGGGTCTTGATTCGCTTGACGCTGCTG,1.06
9,CCGATTAACATCACCCCAACCCCTGATGTTAATCGGGTCTTGATTCGCTTGACGCTGCTG,1.66
10,CCGATTAACATCAGGGGAAGCACTGATGTTAATCGGGTCTTGATTCGCTTGACGCTGCTG,5.16
11,CCGATTAACATCAGGATATACCCTGATGTTAATCGGGTCTTGATTCGCTTGACGCTGCTG,1.53
12,CCGATTAACATCATCTTTTTACTTGATGTTAATCGGGTCTTGATTCGCTTGACGCTGCTG,1.01
13,CCGATTAACATCAATTGGGAAATTGATGTTAATCGGGTCTTGATTCGCTTGACGCTGCTG,2.69
14,CCGATTAACATCAATGGGATTCCTGATGTTAATCGGGTCTTGATTCGCTTGACGCTGCTG,1.23
15,CCGATTAACATCAAGGGAAAAAATGATGTTAATCGGGTCTTGATTCGCTTGACGCTGCTG,4.89
16,CCGATTAACATCAGGGGAGATTATGATGTTAATCGGGTCTTGATTCGCTTGACGCTGCTG,4.94
17,CCGATTAACATCAAGGTATTTCCTGATGTTAATCGGGTCTTGATTCGCTTGACGCTGCTG,1.29
18,CCGATTAACATCAGCATTTTCCCTGATGTTAATCGGGTCTTGATTCGCTTGACGCTGCTG,3.25
19,CCGATTAACATCACGGAATTTTCTGATGTTAATCGGGTCTTGATTCGCTTGACGCTGCTG,1.13
